From PubChem BioAssay (NCI)
About 79,000 compounds went through this panel and 15% of them were active in at least one assay; those are over-represented in the sample as a whole. Activity calls are given as the source filed them. Rule as the data show it: active = growth inhibition above about 70%; inactive = the rest.

How the values were obtained:
[1] = NCI Yeast Anticancer Drug Screen. Data for the rad52 strain (AID 147);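 also: 0% = growth of vehicle-treated control cultures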; settings: S. cerevisiae rad52 mutant growth inhibition, stronger effect = higher value
Summary of the method: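 Inhibition of yeast growth, referenced to vehicle controls, was the measured output for a strain with defective DNA damage repair.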

[2] = NCI Yeast Anticancer Drug Screen. Data for the wt1 strain (AID 149);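 also: 0% = growth of vehicle-treated wt1 cultures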; settings: S. cerevisiae wt1 strain (SPY 50644) growth inhibition, stronger effect = higher value
Summary of the method: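 wt1 yeast, compound-treated; % growth inhibition vs vehicle control.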

[3] = NCI Yeast Anticancer Drug Screen. Data for the rad50EPP+ strain (AID 151);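 also: 0% = growth of vehicle-treated control cultures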; settings: S. cerevisiae rad50 mutant strain, stronger effect = higher value
Summary of the method: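 Genetically defined yeast (rad50EPP+, DNA damage repair alteration) is grown with compound, and inhibition of growth is expressed relative to vehicle-treated controls.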

[4] = NCI Yeast Anticancer Drug Screen. Data for the mgt1 strain (AID 153); settings: S. cerevisiae mgt1 mutant growth inhibition, stronger effect = higher value
Summary of the method: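 In the mgt1 strain, test compounds were added and growth inhibition was determined relative to vehicle-treated controls.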

[5] = NCI Yeast Anticancer Drug Screen. Data for the rad50 strain (AID 155);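 also: 0% = growth of vehicle-only cultures of the same strain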; settings: S. cerevisiae rad50 strain growth inhibition, stronger effect = higher value
Summary of the method: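 Genetically altered yeast (DNA repair pathway); compound treatment; growth inhibition vs vehicle ctrl.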

[6] = NCI Yeast Anticancer Drug Screen. Data for the mec2-1 strain (AID 157); settings: S. cerevisiae mec2-1 strain, stronger effect = higher value
Summary of the method: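 Each compound was tested on mec2-1 yeast, a strain altered in DNA damage repair or cell cycle control. Growth inhibition is reported relative to vehicle.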

[7] = NCI Yeast Anticancer Drug Screen. Data for the rad14 strain (AID 159);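 also: 0% = growth of vehicle-treated control cultures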; settings: S. cerevisiae rad14 strain growth inhibition, stronger effect = higher value
Summary of the method: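 Test compounds were applied to a repair-deficient yeast strain. Its growth was then compared with that of cultures given vehicle alone, and inhibition was expressed relative to those controls.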

[8] = NCI Yeast Anticancer Drug Screen. Data for the sgs1 mgt1 strain (AID 161);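 also: 0% = growth of cultures given vehicle only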; settings: S. cerevisiae sgs1 mgt1 strain, stronger effect = higher value
Summary of the method: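 Inhibition of yeast growth, normalised to vehicle-treated controls, is reported for a strain bearing genetic alterations in DNA damage repair.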

[9] = NCI Yeast Anticancer Drug Screen. Data for the CLN2oe strain (AID 163);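 also: 0% = growth of vehicle-only control cultures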; settings: S. cerevisiae CLN2oe strain, stronger effect = higher value
Summary of the method: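 First, the altered yeast strain was treated with each compound; second, its growth was measured; finally, inhibition was derived by comparison with vehicle controls.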

[10] = NCI Yeast Anticancer Drug Screen. Data for the cln2 rad14 strain (AID 165);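 also: 0% = growth equal to vehicle treated cultures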; settings: S. cerevisiae cln2 rad14 strain, stronger effect = higher value
Summary of the method: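 Test compounds were added to cln2 rad14 yeast cultures; inhibition of growth was then determined by comparison with vehicle treatment.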

[11] = NCI Yeast Anticancer Drug Screen. Data for the bub3 strain (AID 167); settings: S. cerevisiae bub3 mutant strain, stronger effect = higher value
Summary of the method: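 Yeast carrying a defined mutation is treated with each compound, and growth is compared with that of vehicle-exposed cells to give inhibition.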

[12] = NCI Yeast Anticancer Drug Screen. Data for the wt2 strain (AID 169);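 also: 0% = growth of vehicle-treated yeast cultures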; settings: S. cerevisiae wt2 strain growth inhibition, stronger effect = higher value
Summary of the method: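 The panel's yeast strains carry defined changes in DNA repair or cell cycle genes. Each strain is grown with compound, and growth loss is scored relative to vehicle.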

[13] = NCI Yeast Anticancer Drug Screen. Data for the mlh1 strain (AID 171);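 also: 0% = growth of vehicle-treated control cultures of the same strain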; settings: S. cerevisiae mlh1 strain growth inhibition, stronger effect = higher value
Summary of the method: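 Inhibition values reflect reduced yeast growth in the presence of compound, referenced to vehicle controls, using a strain chosen for its alteration in DNA repair or cell cycle control.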

[14] = NCI Yeast Anticancer Drug Screen. Data for the sgs1 strain (AID 173);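 also: 0% = growth of vehicle-only control cultures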; settings: S. cerevisiae sgs1 mutant, stronger effect = higher value
Summary of the method: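 Vehicle-treated cultures served as reference for growth inhibition of a yeast strain altered in DNA damage repair or cell cycle control after compound exposure.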

[15] = NCI Yeast Anticancer Drug Screen. Data for the mlh1 rad18 strain (AID 175); settings: S. cerevisiae mlh1 rad18 strain growth inhibition, stronger effect = higher value
Summary of the method: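 Inhibition values reflect reduced growth of mutant yeast versus vehicle-treated controls following compound exposure; the mutations affect DNA damage repair.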

[16] = NCI Yeast Anticancer Drug Screen. Data for the rad18 strain (AID 177); settings: S. cerevisiae rad18 mutant growth inhibition, stronger effect = higher value
Summary of the method: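 Steps: expose repair-mutant yeast to compound; measure growth; express as inhibition relative to vehicle control.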

[17] = at 5.0 µM (retest, dose inferred, filed as 0.5)
[18] = at 50.0 µM (retest, dose inferred, filed as 5.0)

Measured: growth inhibition

CCC(=O)Oc1ccc(/C=N/NC(N)=S)nc1
inactive: [1]; at 1.2 µM -6% | [1]; at 3.7 µM -11% | [1]; at 11.0 µM 4% | [1]; at 33.0 µM 13% | [1]; at 100.0 µM 18% | [2]; at 1.2 µM 0% | [2]; at 3.7 µM 7% | [2]; at 11.0 µM 7% | [2]; at 33.0 µM 13% | [2]; at 100.0 µM 19% | [3]; at 1.2 µM 0% | [3]; at 3.7 µM -5% | [3]; at 11.0 µM -9% | [3]; at 33.0 µM -11% | [3]; at 100.0 µM -12% | [4]; at 1.2 µM -1% | [4]; at 3.7 µM -3% | [4]; at 11.0 µM -2% | [4]; at 33.0 µM -5% | [4]; at 100.0 µM -4% | [5]; at 1.2 µM -7% | [5]; at 3.7 µM -11% | [5]; [17] -6% | [5]; at 11.0 µM -12% | [5]; at 33.0 µM 3% | [5]; [18] 6% | [5]; at 50.0 µM 22.4% | [5]; at 100.0 µM 21% | [6]; at 1.2 µM -2% | [6]; at 3.7 µM 0% | [6]; [17] 0% | [6]; at 11.0 µM 0% | [6]; at 33.0 µM 37% | [7]; at 1.2 µM 1% | [7]; at 3.7 µM 1% | [7]; at 11.0 µM 3% | [7]; at 33.0 µM 10% | [7]; at 100.0 µM 12% | [8]; [17] 0% | [8]; [18] 32% | [8]; at 50.0 µM 39% | [9]; at 1.2 µM -5% | [9]; at 3.7 µM -8% | [9]; at 11.0 µM -11% | [9]; at 33.0 µM -11% | [9]; at 100.0 µM -9% | [10]; [17] -5% | [10]; [18] -14% | [10]; at 50.0 µM 4% | [11]; at 1.2 µM -7% | [11]; at 3.7 µM -4% | [11]; [17] -8% | [11]; at 11.0 µM -15% | [11]; at 33.0 µM -18% | [11]; [18] -13% | [11]; at 50.0 µM 17.1% | [11]; at 100.0 µM -15% | [12]; at 1.2 µM 2% | [12]; at 3.7 µM 7% | [12]; at 11.0 µM 16% | [12]; at 33.0 µM 35% | [12]; at 100.0 µM 34% | [13]; at 1.2 µM -8% | [13]; at 3.7 µM -3% | [13]; at 11.0 µM -6% | [13]; at 33.0 µM -8% | [13]; at 100.0 µM 3% | [14]; at 1.2 µM -16% | [14]; at 3.7 µM -11% | [14]; at 11.0 µM -2% | [14]; at 33.0 µM 9% | [14]; at 100.0 µM 11% | [15]; [17] -2% | [15]; [18] 19% | [15]; at 50.0 µM 26.1% | [16]; at 1.2 µM -4% | [16]; at 3.7 µM 1% | [16]; at 11.0 µM -3% | [16]; at 33.0 µM -8% | [16]; at 100.0 µM -5%
active: [6]; [18] 95% | [6]; at 50.0 µM 87.4% | [6]; at 100.0 µM 91%

CN(C)CCNc1cccc2sc3ccc(O)cc3c(=O)c12
active: [5]; [18] 90% | [5]; at 50.0 µM 87.8%
inactive: [1]; at 1.2 µM 0% | [1]; at 3.7 µM 1% | [1]; at 11.0 µM 10% | [1]; at 33.0 µM 20% | [1]; at 100.0 µM 43% | [2]; at 1.2 µM 1% | [2]; at 3.7 µM 6% | [2]; at 11.0 µM 3% | [2]; at 33.0 µM 4% | [2]; at 100.0 µM 6% | [3]; at 1.2 µM 2% | [3]; at 3.7 µM 11% | [3]; at 11.0 µM 15% | [3]; at 33.0 µM 26% | [3]; at 100.0 µM 33% | [4]; at 1.2 µM -1% | [4]; at 3.7 µM -5% | [4]; at 11.0 µM -3% | [4]; at 33.0 µM 0% | [4]; at 100.0 µM 6% | [5]; at 1.2 µM 4% | [5]; at 3.7 µM 6% | [5]; [17] 14% | [5]; at 11.0 µM 11% | [5]; at 33.0 µM 31% | [5]; at 100.0 µM 47% | [6]; at 1.2 µM 4% | [6]; at 3.7 µM 5% | [6]; [17] -1% | [6]; at 11.0 µM 8% | [6]; at 33.0 µM 9% | [6]; [18] 17% | [6]; at 50.0 µM 18.5% | [6]; at 100.0 µM 7% | [7]; at 1.2 µM -1% | [7]; at 3.7 µM 1% | [7]; at 11.0 µM 5% | [7]; at 33.0 µM 12% | [7]; at 100.0 µM 19% | [8]; [17] 1% | [8]; [18] 7% | [8]; at 50.0 µM 48.1% | [9]; at 1.2 µM -6% | [9]; at 3.7 µM -11% | [9]; at 11.0 µM -8% | [9]; at 33.0 µM -5% | [9]; at 100.0 µM 4% | [10]; [17] 3% | [10]; [18] 26% | [10]; at 50.0 µM 45.5% | [11]; at 1.2 µM 2% | [11]; at 3.7 µM -4% | [11]; [17] 1% | [11]; at 11.0 µM -1% | [11]; at 33.0 µM -2% | [11]; [18] 8% | [11]; at 50.0 µM 36.2% | [11]; at 100.0 µM -4% | [12]; at 1.2 µM 1% | [12]; at 3.7 µM -2% | [12]; at 11.0 µM 0% | [12]; at 33.0 µM 1% | [12]; at 100.0 µM 4% | [13]; at 1.2 µM 1% | [13]; at 3.7 µM 3% | [13]; at 11.0 µM 4% | [13]; at 33.0 µM 4% | [13]; at 100.0 µM 8% | [14]; at 1.2 µM -1% | [14]; at 3.7 µM -1% | [14]; at 11.0 µM 2% | [14]; at 33.0 µM 3% | [14]; at 100.0 µM 3% | [15]; [17] -3% | [15]; [18] 44% | [15]; at 50.0 µM 66.5%
